For 3 compounds, activity (protection/inhibition) results are on record in PubChem BioAssay AID651871 (Sanford-Burnham Center for Chemical Genomics, 2012).

The assay relates to HL-1. Kind of assay: cardiomyocyte survival under oxidative or metabolic stress – cell-based, panel, H9c2 and HL-1, ATP luminescence, set 2, SAR follow-up (AID 651871).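 Further: cells exposed to stressor for 2 h before ATP readout; reference of the scale not given here.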 Conditions: H9c2/HL-1 cardiomyocytes, 2-deoxyglucose stress, with 2-deoxyglucose.
Setting [1] is: run 16, at 79 µM (top of the series).

Several values for one entry are separate records, joined by “and”; a condition that tells them apart may be missing. Equal entries are not always repeated.

For the compound `COc1ccc2nc(-c3cc(OC)c(OC)c(OC)c3)cc(C(=O)NCC(=O)Nc3ccc(C(C)=O)cc3)c2c1`, the activity (protection/inhibition) under setting [1] turned out to be 84.4%. In the case of `CCOC(=O)c1cccc(NC(=O)CNC(=O)c2cc(-c3cc(OC)c(OC)c(OC)c3)nc3ccccc23)c1`, the activity (protection/inhibition) under setting [1] is 130%. Regarding `COc1ccc2c(c1OC)C(=O)N1c3ccccc3C(=O)N(Cc3cccc(Cl)c3Cl)C21` (centres undefined), the activity (protection/inhibition) (run 16, at 19.8 µM (top of the series)) was 50.9% and 45%; the activity (protection/inhibition) under setting [1] is -9.37%.
